# From PubChem BioAssay
# Only a selection was taken, and hits are over-represented in it overall.
# Pf Dd2 growth – Plasmodium falciparum Dd2 growth inhibition | P. falciparum Dd2 growth, SYBR Green, 72 h | Potency, µM (titrated, usually from 28.9 µM), for the others: at the top dose activity, negative = inhibition, actives largely listed as inhibitors | 120,000 tested, 4.3% active | AID 1347417; active = well fitted inhibition curve with a large enough effect;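 note: plate controls were DMSO vehicle for no effect and reference drug for full effect; nearly all actives have a fitted effect of over 65% in size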
#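 Readout: SYBR Green fluorescence, 485 nm excitation, 535 nm emission, after ~16 h lysis at 37C. Before that, Dd2-infected red cells (2.5% hematocrit) grew 72 h with compound, 29 uM top final concentration.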
# * = called active by the depositor; i = inactive; [ ] = another dose, or the depositor's remark. Potency is the fitted concentration of half-maximal effect.
SMILES,Pf Dd2 growth
O=C(c1cc2ccc3cccnc3c2[nH]1)N1CCN(c2cccc(Cl)c2)CC1,i
Cc1nn2c(c1-c1ccccc1OCc1ccccc1)N(C(=O)CCc1cccnc1)CCC2,i
COc1ccc(-c2ccc3ncc(Nc4ccc5c(c4)OCCO5)n3n2)cc1OC,i
COc1ccc(-c2cn3c(n2)sc2cc(C(=O)Nc4cc(Cl)ccc4C)ccc23)cc1,-15.6%
Cc1ccc(CN[C@@H]2CO[C@H](CNS(=O)(=O)c3ccc(C)cc3)[C@H]2O)cc1,i
Cc1ccc(C)c(S(=O)(=O)c2cn(Cc3ccccc3)c3cc(N4CCCC4)c(F)cc3c2=O)c1,10µM*
CCc1cccc(NC(=O)Nc2csc3c2CCCC3)c1,10µM*
Cc1cc(OC2CN(Cc3ccc(F)cc3)C2)ccc1F,i
COC(=O)C1=C(C)N(Cc2ccccc2F)C(=O)CC1c1ccc(F)cc1F (stereo not given),i
CC(C)(C)OC(=O)N1CC(NCc2ccccn2)C1,-1.5%[44.1 µM]
COc1ccc(-c2ccc3ncc(Nc4ccnc(N5CCOCC5)c4)n3n2)cc1OC,-1.3%[44.1 µM]
O=C(c1ccc2c(c1)OCO2)N1CC(c2noc(C3CCCN3CC3CC3)n2)C1 (stereo not given),5.01µM*
CCn1cc(S(=O)(=O)c2cc(C)cc(C)c2)c(=O)c2cc(F)c(N3CCCC3)cc21,i
Cc1noc([C@@H](C)NC(=O)Nc2ccc(Cl)cc2)c1C(=O)O,-25.0%[44.1 µM]
Cc1ccc(S(=O)(=O)c2cn(Cc3ccccc3)c3cc(N4CCCC4)c(F)cc3c2=O)cc1C,10µM*
CC(C)C[C@@H]1N[C@H](C(=O)N2CCOCC2)Cc2cn(Cc3ccncc3)c3cccc1c23,10µM*
CC1=C[C@@H](CNc2ccccn2)[C@H](C(C)C)C[C@H]1Cc1nnc(-c2cncn2C)o1,5.62µM*
COc1ccccc1CN1Cc2cc(NC(=O)Cc3cccs3)ccc2OC(C)C1=O (stereo not given),i
Cc1cc(C)c2c(=O)c3c(oc2c1)C(=O)N(Cc1ccco1)C3c1ccc(F)cc1 (stereo not given),11.4%
CC(C)c1nc(CCN(C)C(=O)c2cn(CCC3CCCCN3)nn2)no1 (stereo not given),-2.3%
COCCOCC(=O)N1CCCCCC1c1nnc(-c2ccccc2)o1 (stereo not given),-5.4%
COc1cc2c(cc1CNCC1(O)CNCCOC1)OCCO2 (stereo not given),17.0%
CN(C)C[C@H]1O[C@@H](CO)[C@@H](O)[C@H]1N1CCN(c2ccc(F)cc2)CC1,-0.3%
O=C1c2ccccc2CN1C1CCN(Cc2ccc(F)cc2)CC1,14.0%
COc1ccc(Nc2ncncc2-c2nc(-c3ccccc3)no2)cc1OC,i
SMILES,Pf Dd2 growth
COC(=O)c1cc2sccc2n1Cc1ccccc1,30.7%
NCc1cn[nH]c1-c1ccccc1,7.2%
Cc1cc(Nc2cccc(Cl)c2)nc2ccc(NC(=O)c3ccc(F)cc3Cl)cc12,-7.8%
O=C(c1cccc(OC(F)(F)F)c1)N1CCCC1c1nncn1Cc1ccncc1 (stereo not given),-0.9%
CCn1c2c(c(=O)n1-c1ccccc1)CCN(C(=O)c1ccnn1C)C2,31.1%[44.1 µM]
Cc1n[nH]c(C)c1CCCNC(=O)C1CC2(CCNCC2)CN1 (stereo not given),9.9%
N#Cc1ccc(C(=O)Nc2ccc3ncnc(N4CCCCC4)c3c2)cc1,i
COCC(=O)N[C@H]1C[C@H]2C(=O)NC[C@@H](CCC(=O)NCc3ccccc3)N2C1,-3.8%[44.1 µM]
Cc1ccc(C(=O)Nc2nc3ccc(S(=O)(=O)N4CCCC4)cc3s2)cc1,4.6%
CO[C@H]1C(=O)N(C(C)C)[C@H]1C1CCN(S(=O)(=O)c2cccnc2)CC1,-21.2%
O=C(Nc1ccc2c(N3CCCCC3)ncnc2c1)c1ccsc1,7.08µM*
CCc1nnc2n1N(C(C)=O)C(c1ccc(C(C)(C)C)cc1)=C(C(C)=O)S2,3.16µM*
CCc1ccc(CSc2nc(-c3ccc(OC)cc3)nc3c2Cc2c(CO)cnc(C)c2O3)cc1,-5.6%
Cc1ccc(C)c(Nc2nn3c(=O)c4ccc(C(=O)NCCC5=CCCCC5)cc4nc3s2)c1,10µM*
Cc1ccc(CNC(=O)CCC(=O)N2CCSc3ccccc32)cc1,-7.9%
Cc1cc(N2C[C@H]3CN(C(=O)CN(C)C)C[C@@]3(C(=O)O)C2)nc(N)n1,0.8%
CCc1c(C(=O)N2CCCC3(CCNC3)C2)[nH]c2ccccc12 (stereo not given),-5.1%
COc1ccc(-n2c(/C=C/c3c(C)[nH]c4ccccc34)nc3ccccc3c2=O)cc1,-14.1%
COC[C@@H]1[C@H](NC(=O)c2cnc(-c3cccnc3)nc2C)[C@@H]2CCO[C@H]12,-5.3%
